Screens deposited in PubChem BioAssay by National Center for Advancing Translational Sciences (NCATS).
Compounds with a hit are over-represented: about 21% of the library has one in this group of screens.
HCMV inh = human cytomegalovirus inhibition. HFF cells, HCMV-luciferase reporter, 72 h; active compounds read low. activity change, negative = inhibition, % at 57.5 µM. 410,000 compounds, 4.5% hits; in the data active = activity change below about -60%; inconclusive = no clear call, values can overlap the other calls; inactive = above about -39%; also: % is scaled to controls: 0 for no effect and ±100 for the full control effect
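Steps: HFFs plated, 16 h 37C; compounds added; HCMV-luciferase added to MOI 1 PFU/cell; 72 h 37C; OneGlo reagent, 5 min room temperature; luminescence read, normalized to controls.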
Shiga inhibitor = Shiga toxin inhibition. Vero cells, Shiga toxin protein synthesis inhibition reporter. inhibition, % at 38.7 µM. 290,000 compounds, 9.2% hits; in the data active = inhibition mostly above about 28%, no sharp cut-off; inactive = mostly below about 43%; also: 0% is about no effect
CHX counter = affects cycloheximide protein synthesis inhibition readout, counter-screen | cell reporter, cycloheximide protein synthesis inhibition counterscreen | max response, % | 300,000 compounds, 12% hits; in the data active = max response mostly above about 13%, no sharp cut-off; inactive = mostly below about 14%; also: read at 38.3 µM for the half of the compounds with a filed dose; 0% is about no effect
HCV inhibitor = inhibitors of hepatitis C virus infection. Huh7.5.1 HCVcc-Cre infection, luciferase reporter, 44 h. Potency, µM (top dose mostly 41.8 µM), for inactives: at the top dose activity change, negative = inhibition, usual class: inhibitors. 340,000 compounds, 3.4% hits. AID 651820; also: potency is read from the fitted curve at half-maximal effect; % is scaled to controls: 0 for no effect and ±100 for the full control effect
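Cells seeded at 1,000/well and cultured 4 h, then compounds added followed by HCVcc-Cre virus (~0.5 moi). After 44 h further culture, luciferase substrate was added, plates held 15 min at room temperature, and luminescence read for 15 sec.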
Pf growth 48h = P. falciparum growth inhibition at 48 hours (one generation) | P. falciparum luciferase growth in erythrocytes, 48 h | AID 504832 | 310,000 compounds, 5.9% hits | Potency, µM (doses to about 28.7 µM), for inactives: at the top dose activity change, negative = inhibition, most hits filed as inhibitors; also: potency is read from the fitted curve at half-maximal effect; % is scaled to controls: 0 for no effect and ±100 for the full control effect
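Firefly luciferase activity from engineered P. falciparum reports growth; inhibitors lower the luminescent signal. Cultures contained 2% hematocrit erythrocytes at 0.1% final parasitemia.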
Pf growth 96h = P. falciparum growth inhibition at 96 hour, primary screen for plastid delayed-death inhibitors; P. falciparum luciferase reporter growth, 96 h; Potency, µM (titrated, usually from 28.7 µM), without a hit: top-dose activity change, negative = inhibition, hits mostly inhibitors; 320,000 compounds, 6.9% hits; also: potency is read from the fitted curve at half-maximal effect; % is scaled to controls: 0 for no effect and ±100 for the full control effect
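96 h incubation, 37 C, 5% CO2, of luciferase-reporter P. falciparum-infected RBCs (2% hematocrit, 0.05% parasitemia final) with test compounds; endpoint luminescence.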
Starred values were filed as active, the others as inactive; ? = inconclusive; . = not tested or not shown; + = active, no number. Unless noted, calls follow the shape of the dose curve; as a rule, active = well fitted inhibition curve with a large enough effect; inconclusive = small, poorly fitted or top-dose-only effect, or another doubt; inactive = no such curve, though single readings can be large or run the other way.

SMILES	HCMV inh	Shiga inhibitor	CHX counter	HCV inhibitor	Pf growth 48h	Pf growth 96h
COc1ccc(CCNC(=O)CSc2nc3ncccc3[nH]2)c(OC)c1	-16	-4	-3	-2%	-3%	?
Cc1nnc(SCCCOc2ccccc2)nc1C	-18	.	.	0%	.	.
O=C(COC(=O)CC1CC2CCC1C2)Nc1ccccc1[N+](=O)[O-] (stereo not given)	-18	.	.	13%	.	.
Cc1cc2c(cc1C)NC(CC(=O)Nc1cccc(C)c1C)C(=O)N2 (stereo not given)	-13	.	.	.	.	.
O=Cc1c2c(cc3ccc(Cl)cc13)CCC2	3	.	.	.	.	.
O=C(/C=C/c1ccccc1)Nc1ccc(Br)cn1	116	+	31*	-9%	428%	123%
CC(=O)N1CCCc2cc(S(=O)(=O)N3CCC(C(=O)Nc4ccc(C)cc4Cl)CC3)ccc21	-25	.	.	.	.	.
Oc1ccccc1N=Cc1sc2ccccc2c1Cl	-76*	29*	40*	-26%	?	?
O=C(/C=C/c1ccco1)NC(=S)Nc1ccc(C(=O)O)cc1	-3	52*	23*	9%	.	39%
O=C(COc1ccc(Br)cc1Br)NC(=S)Nc1cccc(CO)c1	165	87*	97*	20%	184%	199%
O=[N+]([O-])c1ccc(CNc2ccc(F)cc2)s1	-1	-10	-1	3%	-17%	-21%
O=C(O)CCc1nn2cc(-c3ccccc3)nc2[nH]c1=O	-12	2	-2	-5%	?	?
Cc1nc(CSc2nnc(Nc3cccc(C)c3C)s2)cs1	?	11	0	?	?	7.4µM*
Cc1cccc(C(=O)OCC(=O)Nc2nccs2)c1	-32	36	19*	13%	29%	109%
O=C(COC(=O)/C=C/c1ccc(Cl)cc1Cl)Nc1ccc2c(c1)OCCO2	-32	12	0	18%	28%	2.9µM*
CCCCCCCCCCCCCCCC[n+]1ccc(/C=N/O)cc1	-97*	-10	-2	?	2.3µM*	1.2µM*
O=C(CNC(c1ccccc1)c1ccccc1)Nc1ccccc1-c1ccccc1	-71*	-8	-3	?	12µM*	13µM*
CCC(C(=O)O/N=C(\N)c1ccccc1)c1ccccc1 (stereo not given)	-1	28	21	5%	9%	.
Cc1cc(SCc2ccc(Cl)c(Cl)c2)nc(=O)[nH]1	-11	17	28*	7%	11%	?
O=C(CCCN1C(=O)/C(=C/c2ccco2)SC1=S)Nc1cccc(C(=O)O)c1	-25	-6	-3	25%	-8%	13µM*
Cc1ccc2nc(-c3ccncc3)c(Nc3ccc(C(C)C)cc3)n2c1	2	.	.	.	.	.
c1ccc2c(c1)oc1c(Nc3ccc4c(c3)OCCO4)ncnc12	63	69*	54*	?	231%	32%
O=C(CN1C(=O)c2ccccc2S1(=O)=O)N1CCN(c2ccccc2F)CC1	-35	-12	-1	11%	72%	5.9µM*
O=C(NN=Cc1ccc2c(c1)OCO2)c1ccncc1	-7	.	.	14%	.	.
O=C(COC(=O)c1ccc2c(c1)OCCO2)Nc1ccccc1C(F)(F)F	4	.	.	.	.	.
SMILES	HCMV inh	Shiga inhibitor	CHX counter	HCV inhibitor	Pf growth 48h	Pf growth 96h
O=C(NCCCN1CCCC1)c1ccc2c(c1)N(Cc1ccccc1F)C(=O)c1ccccc1S2(=O)=O	0	20	3	?	10µM*	-18%
CC/C(=N\Nc1ccccc1)c1c(O)n(C)c(=O)n(C)c1=O	2	-6	-8	-8%	-16%	?
O=C(COC(=O)c1cc(Cl)ccc1O)c1ccc2c(c1)OCO2	-3	.	.	-5%	26%	5%
CCOc1ccc(CN2CCN(Cc3ccc4c(c3)c3ccccc3n4CC)CC2)cc1	101	.	.	.	.	.
COc1ccc2[nH]c(C(=O)Nc3ncc(C)cc3Br)cc2c1	-18	21	2	-4%	?	-2%
COc1ccc(Cl)cc1C(=O)Nc1ccc2c(c1)OCO2	260	87*	44*	11µM*	46%	.
Cc1onc(-c2ccccc2Cl)c1C(=O)Oc1ccccc1F	-12	.	.	.	.	.
O=C(CN1C(=O)c2ccccc2S1(=O)=O)c1ccc2c(c1)OCCCO2	-96*	-27	-11	18%	?	1.5µM*
Cc1cccc(NC(=O)c2ccc(C3SCC(=O)N3CCc3ccccc3)cc2)c1C (stereo not given)	-72*	-5	7	?	.	8.3µM*
Cc1cc(NC(=O)c2noc3c2CCCC3)no1	-2	31*	22*	-2%	67%	24%
O=C(Nc1cccnc1)c1ccc(CSc2ccc(Cl)cc2)o1	-29	.	.	.	.	.
O=C1c2c([N+](=O)[O-])cc([N+](=O)[O-])cc2S(=O)N1Cc1ccccc1 (stereo not given)	18	18	3	13%	0%	?
CCCSc1ccc([C@H]2N[C@@](C)(C(=O)OC)[C@H]3C(=O)N(C)C(=O)[C@@H]23)cc1OC	-13	.	.	7%	?	10%
CCN(CC)S(=O)(=O)c1ccc(Cl)c(NC(=S)NC(=O)C2CCCC2)c1	?	.	.	4µM*	13µM*	?
c1ccc(C2CC(c3ccccc3)C(c3ccccc3)N2)cc1 (stereo not given)	11	-2	7	23%	-5%	9.3µM*
Cc1ccc(-n2c(=O)c3c(cnn3C)n(Cc3ccccc3F)c2=O)cc1	5	.	.	.	.	.
S=C(Nc1cccc(Cl)c1)NC1CC2CCCC(C1)N2C1CCCC1 (stereo not given)	?	-9	-3	?	3.3µM*	?
CC(C)CCCC(C)NC(C)C (stereo not given)	.	.	.	.	-1%	10%
O=C(c1ccncc1)N1CCN(S(=O)(=O)c2ccc(OC(F)(F)F)cc2)CC1	-31	.	.	13%	.	.
CCCN(Cc1cccs1)C(=O)Nc1cc(C)cc(C)c1	9	.	.	.	.	.
COc1cc(C(=O)NCC(c2ccco2)N2CCCC2)ccc1OCc1c(C)noc1C (stereo not given)	26	-12	-1	?	12µM*	?
CN(c1ccccc1)S(=O)(=O)c1cccc(NC(=O)CN2C(=O)NC3(CCCCC3)C2=O)c1	4	.	.	3.2µM*	-4%	?
